{"source": "PubChem BioAssay (NCI)", "note": "About 83,000 compounds went through this panel and 20% of them were active in at least one assay; those are over-represented in the sample as a whole.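 Negative percent growth values reflect cell death: -40 means 40% of the cells present at the start died, and -100 means all died.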 Active and inactive are the calls of the source. Rule for the calls: active = growth percent below 10; inactive = the rest."}
{"tested_on": "MDA-MB-468 breast", "experiment": "NCI-60 one-dose screen, 48 h (100 = growth as untreated, 0 = no growth, -100 = all killed)", "details": "10 µM unless noted"}
{"smiles": "COc1cc(-c2nc(SCCC(C)C)nc(N3CCOCC3)c2C#N)cc(OC)c1OC", "growth": "98.2% (inactive)"}
{"smiles": "CCN(CC)c1nc(SCC(=O)Nc2nc3ccc(C)cc3s2)nc(-c2ccccc2)c1C#N", "growth": "86.7% (inactive)"}
{"smiles": "C/C(=C/CCC(C)[C@@H]1CC[C@]2(C)C3=C(CC[C@@]12C)[C@@]1(C)CCC(=O)C(C)(C)[C@@H]1CC3)C(=O)O", "note": "(some centres undefined)", "growth": "-60.4% (active)"}
{"smiles": "COc1ccc(CCl)c(C)c1OC", "growth": "109% (inactive)"}
{"smiles": "S=c1c2ncccc2c(-c2ccccn2)nn1Cc1ccccn1", "growth": "111% (inactive)"}
{"smiles": "O=S(=O)(O)CC(O)CN1CCN(CCO)CC1", "note": "(centres undefined)", "growth": "105% (inactive)"}
{"smiles": "COc1ccc(N2C(=O)c3cc(OC)c(OC)cc3NC2SCc2ccccc2)cc1", "note": "(centres undefined)", "growth": "108% (inactive)"}
{"smiles": "O=C1OCC2=C1C(c1cccc(F)c1)c1cc3c(cc1N2CCO)CCC3", "note": "(centres undefined)", "growth": "-5.09% (active)"}
{"smiles": "Cc1cccc(-c2nnc(SCC(=O)Nc3ncc(Cc4ccccc4)s3)n2N2C(=O)CSC2=S)c1", "growth": "62.1% (inactive)"}
{"smiles": "COc1ccc(/C(=N\\NC(N)=S)c2ccc(Cl)cc2)cc1OC", "growth": "15.9% (inactive)"}
{"smiles": "Cc1nn(-c2nc3ccccc3[nH]2)c2c1C(c1ccc(OCC(N)=O)cc1)CC(=O)N2", "note": "(centres undefined)", "growth": "108% (inactive)"}
{"smiles": "Cc1nc(N)sc1-c1csc(Nc2ccc(C(F)(F)F)cc2)n1", "growth": "-28.9% (active)"}
{"smiles": "O=C(Nc1ncccc1OCc1ccccc1)NC1CCCCCC1", "growth": "75.5% (inactive)"}
{"smiles": "O=C(CSc1nccc(Nc2ccc(S(=O)(=O)Nc3nccs3)cc2)n1)c1ccc(C(F)(F)F)cc1", "growth": "97% (inactive)"}
{"smiles": "COc1cccc2c(=O)c3c(sc12)c(NCCCNCCO)nc1ccccc13", "growth": "71.3% (inactive)"}
{"smiles": "COc1ccc(C/C(C)=C(/c2ccc(OCCN3CCCCCC3)cc2)c2ccc(OC(=O)NCc3ccccc3)cc2)cc1", "growth": "83% (inactive)"}
{"smiles": "Cc1cc(NC(=O)Nc2cccc3ccccc23)no1", "growth": "107% (inactive)"}
{"smiles": "Cc1c(CC(=O)OCCO)cc(-c2ccc(Cl)cc2)n1-c1ccccc1", "growth": "89.1% (inactive)"}
{"smiles": "O=C1c2ccccc2C(=O)c2c(Nc3ccc(CCO)cc3)ccc(O)c21", "growth": "38% (inactive)"}
{"smiles": "O=C1C=CC(n2cc(F)c(=O)[nH]c2=O)O1", "note": "(centres undefined)", "growth": "85.3% (inactive)"}
{"smiles": "COc1ccc(C(=O)c2cc(OC)c3c(c2)OCO3)cc1O", "growth": "0.266% (active)"}
{"smiles": "Cc1ccc(CC#N)cc1C", "growth": "104% (inactive)"}
{"smiles": "O=CN1N=C(c2ccc3c(c2)OCO3)CC1c1cccc(Nc2ccnc3cc(C(F)(F)F)ccc23)c1", "note": "(centres undefined)", "growth": "47.1% (inactive)"}
{"smiles": "O=C1Nc2ccccc2C12CC(c1ccccc1)=NN2", "note": "(centres undefined)", "growth": "66.4% (inactive)"}
